Experimental findings from PubChem BioAssay (NCATS) are described below.

For test [1], the target named is Cellular tumor antigen p53 (Homo sapiens) (UniProt P04637). Put plainly: Primary qHTS for small molecule compounds that upregulate eGFP-tagged delta133p53alpha (in N-terminal) cells. (AID 2060322). Also: nearly all actives have a fitted effect of over 75% in size. Also: potency is read from the fitted curve at half-maximal effect.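 As to activation: 0% = DMSO vehicle and 100% = reference activator.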 The conditions noted are these: NCI-H358 eGFP-delta133p53alpha fluorescence, 24 h; activation: stronger effect = higher value. Put shortly:
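NCI-H358 cells pre-induced 24 h with 10 ng/ml doxycycline to express N-terminal eGFP-delta133p53alpha, then dosed 24 h at 37C without doxycycline; fixed, Hoechst-stained, GFP intensity by laser scanning cytometry, normalized to DMSO (0%) and 57.5 uM 5-azacytidine (100%).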
For orientation: qHTS replaces the single test concentration by a dilution series.

Test [2] addresses Aldehyde dehydrogenase, mitochondrial (Homo sapiens) (UniProt P05091). The experiment in a line: qHTS for Inhibitors of the Aldehyde Dehydrogenase Family (ALDH2) Primary screen (AID 2061308).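 Also: plate controls were vehicle for no effect and reference inhibitor for full effect; nearly all actives have a fitted effect of over 55% in size.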 The conditions noted are these: ALDH2 enzyme inhibition qHTS, 1536-well; series mostly up to 56 µM.
For test [3], the target named is Retinaldehyde dehydrogenase 3 (Homo sapiens) (UniProt P47895). The experiment in a line: qHTS for Inhibitors of the Aldehyde Dehydrogenase Family (ALDH1A3) Primary screen (AID 2061315).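 Also: plate controls were DMSO vehicle for no effect and reference inhibitor for full effect.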 The conditions noted are these: ALDH inhibition qHTS; series mostly up to 56 µM.
Test [4] is described as follows: BET inhibitor-based combinations targeting novel dependencies in MECOM-rearranged (r) AML: SET-2 cell line (AID 2202231). Also: nearly all actives have a fitted effect of over 35% in size. Also: potency is read from the fitted curve at half-maximal effect.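 As to viability: plate controls were DMSO treated cells for no effect and wells without cells for full effect.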 The conditions noted are these: SET-2 AML cells viability, CellTiter-Glo luminescence, 48 h; viability: stronger effect = lower value, concentration not given here. Put shortly:
(§1)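 Viability of cells (500 per well) is scored by luminescent CellTiter-Glo at 48 hr post-dosing. Eleven-point titrations are normalized to DMSO and empty controls and reduced to AUC values.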
Background: In ATP-based viability assays light output follows the ATP content of the culture.

Test [5] can be described thus: BET inhibitor-based combinations targeting novel dependencies in MECOM-rearranged (r) AML: OCI-AML3 cell line (AID 2202232). Also: nearly all actives have a fitted effect of over 35% in size. Also: potency is read from the fitted curve at half-maximal effect.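 As to viability (% of control): plate controls were DMSO vehicle wells for no effect and wells without cells for full effect.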 The conditions noted are these: CellTiter-Glo luminescence, 48 h; Potency: OCI-AML3 viability; series mostly up to 46 µM. The essentials: as §1
The nature of test [6]: BET inhibitor-based combinations targeting novel dependencies in MECOM-rearranged (r) AML: MV-4-11 cell line (AID 2202233). Also: nearly all actives have a fitted effect of over 45% in size. Also: potency is read from the fitted curve at half-maximal effect.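 As to viability, % of control: plate controls were DMSO for no effect and blank wells for full effect.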 The conditions noted are these: MV-4-11 AML viability, CellTiter-Glo luminescence, 48 h; series mostly up to 46 µM. The essentials:
(§2)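 Using pin-tool transfer, drugs were added in 11 doses to cells (500/well), incubated 48 hr, and assessed with CellTiter-Glo. Z-AUC is a mean-centring transformation applied separately to each screened line.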

A short description of test [7]: BET inhibitor-based combinations targeting novel dependencies in MECOM-rearranged (r) AML: HNT-34 cell line (AID 2202234). Also: nearly all actives have a fitted effect of over 35% in size. Also: potency is read from the fitted curve at half-maximal effect.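 As to viability (% of control): plate controls were vehicle wells for no effect and cell-free wells for full effect.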 The conditions noted are these: HNT-34 AML viability, CellTiter-Glo luminescence, 48 h; series mostly up to 46 µM. The essentials:
as §2

Test [8] is described as follows: BET inhibitor-based combinations targeting novel dependencies in MECOM-rearranged (r) AML: AML-194 cell line (AID 2202237; also: nearly all actives have a fitted effect of over 40% in size; also: potency is read from the fitted curve at half-maximal effect;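 as to viability (% of control): plate controls were vehicle wells for no effect and wells without cells for full effect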). The conditions noted are these: AML-194 (MECOM-r AML) viability, CellTiter-Glo, 48 h; series mostly up to 46 µM. Put shortly: as §1
Test [9] is described as follows: BET inhibitor-based combinations targeting novel dependencies in MECOM-rearranged (r) AML: UCSD-AML1 cell line (AID 2202235). Also: nearly all actives have a fitted effect of over 40% in size. Also: potency is read from the fitted curve at half-maximal effect.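 As to viability (% of control): plate controls were DMSO vehicle wells for no effect and blank wells for full effect.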 The conditions noted are these: UCSD-AML1 AML cells viability, CellTiter-Glo, 48 h; series mostly up to 46 µM. Put shortly: as §2
Test [10] can be described thus: BET inhibitor-based combinations targeting novel dependencies in MECOM-rearranged (r) AML: AML-191 cell line (AID 2202236; also: nearly all actives have a fitted effect of over 35% in size; also: potency is read from the fitted curve at half-maximal effect;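 as to viability (% of control): plate controls were vehicle wells for no effect and wells without cells for full effect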). The conditions noted are these: AML-191 viability, CellTiter-Glo luminescence, 48 h; series mostly up to 46 µM. Put shortly:
as §1

The viability is a read-out of living cells in per cent, often relative to untreated cells.

Values joined by “and” are separate entries in the source; they are usually repeats but may differ in a detail not shown here. Equal entries are not always repeated. Inconclusive results are not listed. Unmarked numbers belong to inactive results. Active and inactive are the calls of the source. Calls follow the shape of the dose curve; as a rule, active = well fitted curve in the direction sought with a large enough effect; inconclusive = small, poorly fitted or top-dose-only effect, or another doubt; inactive = no such curve, though single readings can be large; an effect the other way counts as inactive or inconclusive.

Chain of Cellular tumor antigen p53 (Homo sapiens) (P04637 whole entry, looked up): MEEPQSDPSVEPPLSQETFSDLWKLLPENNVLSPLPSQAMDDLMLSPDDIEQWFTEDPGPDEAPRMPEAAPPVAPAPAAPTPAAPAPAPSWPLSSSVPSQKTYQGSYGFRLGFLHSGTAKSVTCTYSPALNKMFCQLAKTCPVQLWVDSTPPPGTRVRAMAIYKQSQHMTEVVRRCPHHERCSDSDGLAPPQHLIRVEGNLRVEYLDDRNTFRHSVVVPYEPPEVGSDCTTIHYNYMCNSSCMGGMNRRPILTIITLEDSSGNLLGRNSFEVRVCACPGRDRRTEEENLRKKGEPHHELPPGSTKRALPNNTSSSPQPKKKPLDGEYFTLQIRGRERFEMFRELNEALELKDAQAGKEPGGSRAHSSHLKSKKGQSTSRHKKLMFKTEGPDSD

With `N#Cc1ccnc(N2C(=O)CC[C@H]2C(=O)N(c2cncc(F)c2)[C@H](C(=O)NC2CC(F)(F)C2)c2ccccc2Cl)c1`, the activation in test [1] was -19.7% and -8.38%. Also, the Potency entry in [2], in test [3], in test [5], in test [6], in test [7] and in [8] was “inactive” each time. In addition, in test [4], the viability was 105%.

As to `Nc1ccc(/C=C/C(=O)NCc2cc3cc(-c4ccc(C(=O)N5CCC(F)(F)CC5)cc4)cc(-c4ccc(F)cc4)c3o2)cn1`, the activation in test [1] is -7%. For the same molecule, the Potency result in [2] and in [3] was “inactive” throughout. Further, the viability in test [4] was 104%. In addition, the Potency was 0.525 µM (active) in test [5]; 2.35 µM (active) in test [6]; 0.742 µM (active) in test [7]; 1.18 µM (active) in test [9]; 18.6 µM (active) in test [8].

As for `COc1c(C)cc(NC(=O)c2nn(Cc3ccc(F)cc3)c3c2CN(C(=O)c2ccc[nH]2)C[C@]3(C)C(N)=O)cc1C`, the activation in test [1] is 0.333%. For the same molecule, the Potency result in test [2] and in test [3] was “inactive” each time. Moreover, the viability in test [4] is 118%. Besides, the viability (% of control) is 113% [at 8.46 µM] in test [5], 105% [at 8.46 µM] in test [7] and 108% [at 8.46 µM] in [8]. In addition, the viability, % of control in [6] is 114% [at 8.46 µM].

For `Oc1ccc([C@@H]2Oc3ccc(O)cc3[C@@H]3CCC[C@@H]32)cc1`, the activation in test [1] was 23.4%. Besides, the Potency result in test [2] and in test [3] was “inactive” in each case. Also, the Potency was 18.6 µM (active) in [4]; 16.6 µM (active) in [5]; 13.2 µM (active) in test [6]; 5.9 µM (active) in [9]; 5.9 µM (active) in test [10]; 7.42 µM (active) in [8].

With `C=CC(=O)Nc1cccc(Nc2nc(Nc3ccc(OCCOC)cc3)ncc2F)c1`, the Potency is 9.53 µM (active) in [1]; 16.6 µM (active) in test [4]; 14.8 µM (active) in test [5]; 1.48 µM (active) in test [6]; 1.86 µM (active) in [7]; 8.33 µM (active) in test [9]. In addition, the Potency in [10] was 8.33 µM (active); in test [8], 9.34 µM (active). Moreover, the Potency result in [2] and in [3] was “inactive” in each case.

On to `Cc1cn(CCN2CCN(c3ccccc3-c3cc(C#N)cc(C(=O)NCCCN4CCCC4)c3)CC2)c2ccccc12`, for which the activation in test [1] was 15.8%. For the same molecule, the Potency entry in test [2] and in [3] was “inactive” each time. Also, the Potency was 23.5 µM (active) in [4]; 18.6 µM (active) in test [5]; 20.9 µM (active) in test [6]; 18.6 µM (active) in test [7]; 18.6 µM (active) in test [10]; 18.6 µM (active) in [8].

As for `C=CC(=O)Nc1cccc(Oc2nc(Nc3ccc(N4CCN(C)CC4)cc3)ncc2Cl)c1`, the Potency was 9.68 µM (active) and 13.5 µM (active) in [1]; 14.8 µM (active) in test [4]; 7.42 µM (active) in test [5]; 1.86 µM (active) in [6]; 2.35 µM (active) in test [7]; 4.17 µM (active) in [9]. Moreover, the Potency in [10] is 5.9 µM (active); in test [8], 5.25 µM (active). In addition, the Potency result in test [2] and in test [3] was “inactive” throughout.

Regarding `CCn1c(-c2nonc2N)nc2cncc(CNC3CCNCC3)c21`, the activation in test [1] is -16.3% and 6.25%. In addition, the Potency result in test [2] and in test [3] was “inactive” throughout. Also, the viability in [4] is 103%. The results for the Potency in test [5], in test [10] and in test [8] were 1.66 µM (active), 1.86 µM (active) and 4.68 µM (active), respectively.

In the case of `O=c1ccn([C@@H]2O[C@H](CO)[C@@H](O)[C@H]2O)c(=O)[nH]1`, the activation in test [1] is 10.3%. Also, the Potency entry in [2], in test [3], in test [5], in test [9], in test [10] and in [8] was “inactive” throughout. The viability in test [4] was 115%.

For the molecule `CC1c2ccccc2CN1NC(=O)c1ccc(Cl)c(S(N)(=O)=O)c1` (stereo not given), the activation in test [1] was 6.69%. Also, the Potency entry in test [2], in test [3], in test [6], in test [7], in [9] and in [10] was “inactive” each time. Moreover, in [8], the Potency entry is “inactive”. Further, the viability in test [4] is 109%.

Consider `O=C(NC1CCOCC1)c1ccc(-c2cc(-c3cn[nH]c3-c3ccccn3)ccn2)cc1`, for which, in test [1], the activation was 37.2% and 4.46%. Further, the Potency entry in test [2], in test [3], in [5], in test [9], in [10] and in test [8] was “inactive” each time. Further, the viability in [4] was 101%.

As to `CC(C)c1cc(C(C)C)c(CC(=O)NS(=O)(=O)Oc2c(C(C)C)cccc2C(C)C)c(C(C)C)c1`, the activation in test [1] was 11.6% and 19%. In addition, the Potency entry in test [2], in [3], in test [9] and in [8] was “inactive” in each case. In addition, the viability in test [4] is 106%. Moreover, the figures for the Potency in test [5] and in test [10] were 10.5 µM (active) and 8.33 µM (active), respectively.

With `NC(=O)c1cccc(-c2cc(Nc3ccc(OC(F)(F)F)cc3)ncn2)c1`, the activation in test [1] is -25.2% and 10.7%. The Potency entry in test [2] and in test [3] was “inactive” each time. Moreover, the values for the Potency in test [4], in test [6] and in [7] were 20.9 µM (active), 16.6 µM (active) and 1.86 µM (active), respectively.

Turning to `Cn1cc(-c2ccc(S(=O)(=O)n3ccc(/C=C/C(=O)Nc4ccccc4N)c3)cc2)cn1`, the Potency is 19 µM (active) in test [1]; 1.86 µM (active) in [4]; 1.18 µM (active) in test [6]; 1.05 µM (active) in [7]; 1.18 µM (active) in test [9]; 0.833 µM (active) in test [10]. Moreover, the Potency in [8] is 1.05 µM (active). In addition, the Potency result in test [2] and in [3] was “inactive” throughout.

For the molecule `Cc1ccc(C(=O)Nc2cccc(C(F)(F)F)c2)cc1-c1ccc2nc(NCCN3CCOCC3)ncc2c1`, the Potency in test [1] is 26.9 µM (active); in [4] it was 11.8 µM (active); in test [6] it was 2.35 µM (active); in test [7], 0.0934 µM (active); in test [9], 3.32 µM (active); in test [10] it was 2.63 µM (active). The Potency in test [8] was 3.32 µM (active). Moreover, the Potency entry in [2] and in test [3] was “inactive” in each case.

Turning to `CC[C@H](C)C(=O)O[C@H]1C[C@@H](C)C=C2C=C[C@H](C)[C@H](CC[C@@H]3C[C@@H](O)CC(=O)O3)[C@H]21`, the activation in test [1] was -14.1% and 11.5% and 5.34%. Besides, the Potency result in test [2] and in [3] was “inactive” each time. Also, the viability in test [4] is 109%. For the same molecule, the Potency in [6] is 10.5 µM (active); in test [7] it was 5.9 µM (active); in test [9], 9.34 µM (active); in test [10], 10.5 µM (active).
